L major viab = inhibitors of Leishmania major promastigote growth; Leishmania major promastigotes, resazurin fluorescence viability; inhibition, % at 10 µM; 200,000 tested, 9% active; in the data active = inhibition above about 50%;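 also: promastigotes grown with compound for 44 hours at 28 °C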
PTEN del growth = suppresses growth of cells with PTEN deletion | HCT116 PTEN-null viability, CellTiter-Glo, 60 h; stronger effect = lower value | viability, % at 10 µM | 140,000 tested, 1.2% active | AID 827;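 active = viability at or below a set limit, 4 SD under the median of all tested compounds, cut at about 3.7% in these data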;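 also: PTEN knockout HCT116 line with beta catenin targeted HCT116 as companion control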
bCat KO growth = beta-catenin-lacking colon tumor cell growth suppression | HCT116 beta-catenin knockout viability, CellTiter-Glo, 60 h; stronger effect = lower value | viability, % at 10 µM | 140,000 tested, 1.5% active;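 active = viability at or under a set limit, the compound median less 4 SD, cut at about 6% in these data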
Ins promoter up = MIN6 insulin promoter up-regulation; MIN6 insulin promoter-GFP reporter, high-content imaging; stronger effect = higher value; z-score at 5 µM; 190,000 tested, 0.3% active; AID 1625;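 active = z-score above 3 at 5 µM with at least 500 cells counted in the well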
Autophagy HCS = modulators of autophagy; calls only at 10 µM (by protocol); 190,000 tested, 0.98% active; MEF GFP-LC3 puncta imaging; test concentration mostly 10 µM;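 active = percentage of spot-positive cells more than 3 SD above its plate mean, without a fluorescence outlier flag or 80% toxicity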
Insulin prom inh = TRM-6 insulin promoter activity inhibition. AID 1273. TRM-6 cells (human fetal islet line), insulin promoter-eGFP reporter, imaging; reporter expression induced with tamoxifen. 130,000 tested, 0.9% active. inhibition, % at 2 µM;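 active = inhibition above the mean plus 3 SD, with well images judged a real hit on visual review, cut at about 60% in these data, passing the limit was not always enough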
Hits are given with their value. Shown are actives, neighbours in structure and some others; about 9.6% of the full set was active somewhere.

`O=C(Nc1ccc(CN2CCCCC2)cc1)c1cccc(F)c1` gave L major viab inactive, Ins promoter up inactive and Autophagy HCS inactive.
Screening Cc1ccc2nc(NC(=O)/C=C/c3ccc4c(c3)OCO4)sc2c1 returned L major viab inactive, PTEN del growth 1.2, bCat KO growth inactive, Ins promoter up inactive, Autophagy HCS inactive and Insulin prom inh inactive.
`O=C(Cc1ccc(Nc2nc(=S)[nH]c3ccccc23)cc1)NC1CCCCC1` gave L major viab inactive, Ins promoter up inactive and Autophagy HCS inactive.
Screening Cc1cc(NC(=O)/C=C/C(=O)N(CC(=O)NC2CCCC2)c2cccc3ccccc23)no1 returned L major viab 95.7, Ins promoter up inactive, Autophagy HCS inactive and Insulin prom inh inactive.
`O=C(NCc1ccccn1)[C@H]1C[C@@H]1[C@H](NP(=O)(c1ccccc1)c1ccccc1)c1ccccc1` gave L major viab inactive, PTEN del growth 0.6, bCat KO growth 0.8, Ins promoter up inactive, Autophagy HCS inactive and Insulin prom inh inactive.
Screening Cc1ccc(C2C(C#N)=C(N)OC3=C2C(=O)CCC3)s1 (stereo unspecified) returned L major viab inactive, Ins promoter up inactive and Autophagy HCS inactive.
For O=C(CCC1CCCN(C2C3CC4CC(C3)CC2C4)C1)NCc1ccc(F)c(F)c1 (stereo unspecified) the results were L major viab 56.1, Ins promoter up inactive and Autophagy HCS inactive.
Screening COc1ccc(OC)c(Nc2cc(C)nc3ccccc23)c1 returned L major viab 71, PTEN del growth inactive, bCat KO growth inactive, Ins promoter up inactive and Autophagy HCS inactive.
COCCn1c(SCC(=O)c2c[nH]c3ccccc23)nnc1-c1ccncc1 was read as L major viab 83, PTEN del growth inactive, bCat KO growth inactive, Ins promoter up inactive, Autophagy HCS inactive and Insulin prom inh inactive.
`COc1ccc(C(=O)COC(=O)c2ccc(NC(=O)c3ccccc3)cc2)cc1` gave L major viab inactive, PTEN del growth inactive, bCat KO growth 1.1, Autophagy HCS inactive and Insulin prom inh inactive.
`O=C(Nc1cccc(S(=O)(=O)N2CCCCCC2)c1)c1cc(=O)c2ccccc2o1` gave L major viab inactive, Ins promoter up inactive and Autophagy HCS inactive.
Cc1ccc(NC(=O)c2cc(NC(=O)c3ccco3)ccc2N2CCOCC2)cc1Cl was read as L major viab inactive, PTEN del growth inactive, bCat KO growth inactive, Ins promoter up inactive, Autophagy HCS active and Insulin prom inh inactive.
For CCO[C@@H]1OC(C(=O)N2CCN(Cc3ccc4c(c3)OCO4)CC2)=C[C@H](C2CCCCC2)[C@H]1CCCO the results were L major viab 66.8, Ins promoter up inactive and Autophagy HCS inactive.
`COc1ccc(Br)cc1/C=C/C(=O)c1ccc(NC(C)=O)cc1` gave L major viab 100.2, PTEN del growth 1.3, bCat KO growth 4.9, Ins promoter up inactive and Autophagy HCS inactive.
`CCNc1nc(Oc2ccc(C(=O)OC)cc2)nc(N(C)C)n1` gave L major viab inactive, PTEN del growth inactive, bCat KO growth inactive, Ins promoter up inactive, Autophagy HCS inactive and Insulin prom inh inactive.
Screening O=C(Nc1ncc(Cc2ccc(Cl)cc2Cl)s1)c1ccc([N+](=O)[O-])cc1 returned L major viab 53.2, PTEN del growth inactive, bCat KO growth inactive, Ins promoter up inactive, Autophagy HCS inactive and Insulin prom inh inactive.
O=C(Nc1cccc(C(F)(F)F)c1)c1cccnc1 was read as L major viab inactive, PTEN del growth inactive, bCat KO growth inactive, Ins promoter up inactive, Autophagy HCS inactive and Insulin prom inh inactive.
`Cc1ccc(CS(=O)(=O)c2nc3c(c(N(C)C)n2)CCCC3)cc1` gave L major viab inactive, Ins promoter up inactive and Autophagy HCS inactive.
C=CCNCc1cccn1-c1sc2c(c1C#N)CCCC2 was read as L major viab inactive, PTEN del growth inactive, bCat KO growth inactive, Ins promoter up inactive, Autophagy HCS inactive and Insulin prom inh inactive.
O=c1oc2ccccc2c(O)c1/C=C1\C=Nc2ccccc21 was read as L major viab 100, PTEN del growth inactive, bCat KO growth inactive, Autophagy HCS inactive and Insulin prom inh inactive.

Assay outcomes deposited in PubChem by several laboratories.
